Data as given in PubChem BioAssay (NCI).
The panel holds about 83,000 compounds, 20% with a hit somewhere; the sample as a whole holds those more often.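 A percent growth of 40 corresponds to 60% growth inhibition; 0 means no net growth; -100 means all cells died. Active threshold: below 10.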 Activity calls are given as the source filed them.

What was measured:
Test in all cases: NCI-60 one-dose screen, 48 h (100 = growth as untreated, 0 = no growth, -100 = all killed)
Settings in all cases: 10 µM
SN12C renal = system: SN12C renal
UO-31 renal = system: UO-31 renal
TK-10 renal = system: TK-10 renal
ACHN renal = system: ACHN renal
CAKI-1 renal = system: CAKI-1 renal
A498 renal = system: A498 renal
CCRF-CEM leukemia = system: CCRF-CEM leukemia
MOLT-4 leukemia = system: MOLT-4 leukemia
SR leukemia = system: SR leukemia
RPMI-8226 leukemia = system: RPMI-8226 leukemia
OVCAR-8 ovarian = system: OVCAR-8 ovarian
OVCAR-5 ovarian = system: OVCAR-5 ovarian
OVCAR-4 ovarian = system: OVCAR-4 ovarian
SK-OV-3 ovarian = system: SK-OV-3 ovarian
IGROV1 ovarian = system: IGROV1 ovarian
OVCAR-3 ovarian = system: OVCAR-3 ovarian
HS 578T breast = system: HS 578T breast
T-47D breast = system: T-47D breast
NCI/ADR-RES ovarian = system: NCI/ADR-RES ovarian

Measured: growth

CCOC1(OCC)OC(c2ccccc2)=C(C#N)C(/C=C\c2ccccc2)C1(OCC)OCC (stereo not drawn)
inactive: SN12C renal 81.3% | UO-31 renal 74% | TK-10 renal 97.1% | ACHN renal 83.5% | CAKI-1 renal 84.8% | A498 renal 83.7% | CCRF-CEM leukemia 79.1% | MOLT-4 leukemia 81.7% | SR leukemia 52.8% | RPMI-8226 leukemia 44.5% | OVCAR-8 ovarian 86.5% | OVCAR-5 ovarian 103% | OVCAR-4 ovarian 79.6% | SK-OV-3 ovarian 94.8% | IGROV1 ovarian 85.6% | OVCAR-3 ovarian 71.8% | HS 578T breast 95.1% | T-47D breast 67.5%

CC(=O)N(C)c1ccc(Nc2ccc(Nc3ccc(N(C)C(C)=O)cc3)c3c2C(=O)c2ccccc2C3=O)cc1
inactive: SN12C renal 71.4% | UO-31 renal 25.9% | TK-10 renal 79% | ACHN renal 64.3% | CAKI-1 renal 30.2% | A498 renal 110% | CCRF-CEM leukemia 55.7% | MOLT-4 leukemia 56.8% | SR leukemia 72.6% | RPMI-8226 leukemia 53.5% | OVCAR-8 ovarian 71.2% | OVCAR-5 ovarian 97.1% | OVCAR-4 ovarian 63.7% | SK-OV-3 ovarian 78.2% | IGROV1 ovarian 32.6% | OVCAR-3 ovarian 78.7% | HS 578T breast 58.3% | NCI/ADR-RES ovarian 86% | T-47D breast 54.7%

COc1cc(-c2nc(Nc3nc4ccccc4s3)[nH]c(=O)c2C#N)cc(OC)c1O
inactive: SN12C renal 102% | UO-31 renal 88.1% | TK-10 renal 112% | ACHN renal 102% | CAKI-1 renal 113% | A498 renal 103% | CCRF-CEM leukemia 103% | MOLT-4 leukemia 94.7% | SR leukemia 108% | RPMI-8226 leukemia 89.9% | OVCAR-8 ovarian 99% | OVCAR-5 ovarian 109% | OVCAR-4 ovarian 109% | SK-OV-3 ovarian 108% | IGROV1 ovarian 128% | OVCAR-3 ovarian 104% | HS 578T breast 107% | NCI/ADR-RES ovarian 111% | T-47D breast 102%

CCN(CC)CCC(=O)Nc1cccc2c1C(=O)c1c(c(O)c3ccccc3c1O)C2=O
inactive: SN12C renal 59.5% | TK-10 renal 95.6% | ACHN renal 21.6% | CAKI-1 renal 14% | A498 renal 71.4% | RPMI-8226 leukemia 33.2% | OVCAR-8 ovarian 45.3% | OVCAR-5 ovarian 80.9% | OVCAR-4 ovarian 60.2% | SK-OV-3 ovarian 63.6% | IGROV1 ovarian 36.9% | OVCAR-3 ovarian 64.8% | HS 578T breast 76.6% | NCI/ADR-RES ovarian 46.9% | T-47D breast 41.2%
active: UO-31 renal -68% | CCRF-CEM leukemia -3.1% | MOLT-4 leukemia 2.61% | SR leukemia 6.44%

Cc1cccc(C)c1NC(=O)c1sc2nc3c(cc2c1N)C(=O)CCC3
active: A498 renal -8.11%
inactive: SN12C renal 90.1% | UO-31 renal 79.5% | TK-10 renal 88.7% | ACHN renal 89.6% | CAKI-1 renal 52% | CCRF-CEM leukemia 66.5% | MOLT-4 leukemia 96.2% | SR leukemia 69.1% | RPMI-8226 leukemia 96% | OVCAR-8 ovarian 97.9% | OVCAR-5 ovarian 97.6% | OVCAR-4 ovarian 101% | SK-OV-3 ovarian 22.5% | IGROV1 ovarian 89.4% | OVCAR-3 ovarian 100% | HS 578T breast 93.2% | NCI/ADR-RES ovarian 87.6% | T-47D breast 92.8%

COc1ccc(/C=C2/CN(C(=O)c3ccc(C)cc3)C/C(=C\c3ccc(OC)cc3)C2=O)cc1
inactive: SN12C renal 90.7% | UO-31 renal 58.5% | TK-10 renal 113% | ACHN renal 92% | CAKI-1 renal 85.2% | A498 renal 89.4% | CCRF-CEM leukemia 71.3% | MOLT-4 leukemia 69.3% | SR leukemia 12.8% | OVCAR-8 ovarian 88.9% | OVCAR-5 ovarian 109% | OVCAR-4 ovarian 83.8% | SK-OV-3 ovarian 99.1% | IGROV1 ovarian 89.8% | OVCAR-3 ovarian 90.7% | HS 578T breast 92% | NCI/ADR-RES ovarian 86.7% | T-47D breast 69.3%
active: RPMI-8226 leukemia -6.11%

CCOC(=O)N/N=C\C(C)=N\NC(=O)OCC
inactive: SN12C renal 94.6% | UO-31 renal 85.1% | TK-10 renal 98.8% | ACHN renal 99.4% | CAKI-1 renal 90.1% | A498 renal 103% | CCRF-CEM leukemia 93.6% | MOLT-4 leukemia 101% | SR leukemia 96.6% | RPMI-8226 leukemia 98.8% | OVCAR-8 ovarian 99% | OVCAR-5 ovarian 100% | OVCAR-4 ovarian 102% | SK-OV-3 ovarian 98.7% | IGROV1 ovarian 108% | OVCAR-3 ovarian 106% | NCI/ADR-RES ovarian 97.9% | T-47D breast 99.9%

COc1ccc([N+](=O)[O-])c(C(=O)O)c1
inactive: SN12C renal 99.9% | UO-31 renal 88% | TK-10 renal 104% | ACHN renal 105% | CAKI-1 renal 95.7% | A498 renal 85.6% | CCRF-CEM leukemia 112% | MOLT-4 leukemia 74.4% | SR leukemia 93.8% | RPMI-8226 leukemia 110% | OVCAR-8 ovarian 101% | OVCAR-5 ovarian 102% | OVCAR-4 ovarian 102% | SK-OV-3 ovarian 99.1% | IGROV1 ovarian 108% | OVCAR-3 ovarian 102% | HS 578T breast 98.1% | NCI/ADR-RES ovarian 110% | T-47D breast 93.3%

Cc1ccc(C(=O)N2C/C(=C/c3ccccc3)C(=O)/C(=C/c3ccccc3)C2)cc1
active: SR leukemia -12.4% | RPMI-8226 leukemia -23.1% | HS 578T breast 9.99%
inactive: SN12C renal 79.5% | UO-31 renal 56.6% | TK-10 renal 96.7% | ACHN renal 72.6% | CAKI-1 renal 63.2% | A498 renal 71.7% | CCRF-CEM leukemia 23.3% | MOLT-4 leukemia 32.6% | OVCAR-8 ovarian 48.7% | OVCAR-5 ovarian 105% | OVCAR-4 ovarian 75.3% | SK-OV-3 ovarian 78.9% | IGROV1 ovarian 69.1% | OVCAR-3 ovarian 57.9% | NCI/ADR-RES ovarian 66.1% | T-47D breast 61.8%

O=C1/C(=C\c2ccc(F)cc2)CN(C(=O)c2ccccc2)C/C1=C\c1ccc(F)cc1
active: CCRF-CEM leukemia -12.6% | MOLT-4 leukemia 4.36% | SR leukemia -15.1% | RPMI-8226 leukemia -19.5% | OVCAR-8 ovarian 3.54%
inactive: SN12C renal 14.1% | UO-31 renal 38.7% | TK-10 renal 79.7% | ACHN renal 24.3% | CAKI-1 renal 21.3% | A498 renal 52.3% | OVCAR-5 ovarian 78.6% | OVCAR-4 ovarian 27.3% | SK-OV-3 ovarian 74.6% | IGROV1 ovarian 21.8% | OVCAR-3 ovarian 11.3% | HS 578T breast 28.1% | NCI/ADR-RES ovarian 24.8% | T-47D breast 57%

O=C1/C(=C\c2ccccc2)CN(C(=O)c2ccccc2F)C/C1=C\c1ccccc1
inactive: UO-31 renal 12.4% | TK-10 renal 53.8% | CAKI-1 renal 30.4% | A498 renal 45% | OVCAR-8 ovarian 10.6% | OVCAR-5 ovarian 64.9% | OVCAR-4 ovarian 28.8% | SK-OV-3 ovarian 36.6% | NCI/ADR-RES ovarian 23.8% | T-47D breast 42.7%
active: SN12C renal 6.12% | ACHN renal -3.34% | CCRF-CEM leukemia -7.33% | MOLT-4 leukemia -4.02% | SR leukemia -35.1% | RPMI-8226 leukemia -40.3% | IGROV1 ovarian -11.2% | OVCAR-3 ovarian -20.1%

COc1ccc(-c2nn(-c3cccc(NC(=O)c4ccc5c(c4)OCCO5)c3)cc2-c2ccncc2)cc1Cl
inactive: SN12C renal 51.6% | UO-31 renal 16% | TK-10 renal 36.2% | ACHN renal 41.4% | CAKI-1 renal 15% | MOLT-4 leukemia 11.3% | OVCAR-8 ovarian 29.6% | OVCAR-5 ovarian 42.7% | OVCAR-4 ovarian 49% | SK-OV-3 ovarian 25.9% | IGROV1 ovarian 41.5% | NCI/ADR-RES ovarian 10.2%
active: A498 renal -19.3% | CCRF-CEM leukemia 7.54% | SR leukemia -9.34% | RPMI-8226 leukemia -11.4% | OVCAR-3 ovarian 4.99%

Nc1c(C(=O)Nc2cccc3ccccc23)sc2nc3c(cc12)C(=O)CCC3
active: A498 renal -17.6% | CCRF-CEM leukemia 7.9% | SR leukemia 4.39% | SK-OV-3 ovarian 5.64% | OVCAR-3 ovarian -26.7% | NCI/ADR-RES ovarian 2.15%
inactive: SN12C renal 30.8% | UO-31 renal 53% | TK-10 renal 74.7% | ACHN renal 34.5% | CAKI-1 renal 23.2% | MOLT-4 leukemia 11.1% | RPMI-8226 leukemia 15.7% | OVCAR-8 ovarian 21% | OVCAR-5 ovarian 40.3% | OVCAR-4 ovarian 47.7% | IGROV1 ovarian 23.7% | HS 578T breast 14.2% | T-47D breast 47.5%

O=c1oc2cc(OS(=O)(=O)c3ccccc3)ccc2c2c1CCCCC2
active: SR leukemia 7%
inactive: SN12C renal 61.4% | UO-31 renal 59.4% | TK-10 renal 67.9% | ACHN renal 82.2% | CAKI-1 renal 73.9% | A498 renal 48.9% | CCRF-CEM leukemia 37.2% | MOLT-4 leukemia 31.4% | RPMI-8226 leukemia 23.4% | OVCAR-8 ovarian 60.4% | OVCAR-5 ovarian 83% | OVCAR-4 ovarian 53.7% | SK-OV-3 ovarian 84.3% | IGROV1 ovarian 83.4% | OVCAR-3 ovarian 81.5% | NCI/ADR-RES ovarian 56% | T-47D breast 24.8%

N#Cc1ncc(-c2ccc(C(F)(F)F)cc2)c(NCc2cc(C(F)(F)F)cc(C(F)(F)F)c2)n1
inactive: SN12C renal 21.8% | UO-31 renal 26.1% | TK-10 renal 47.4% | CAKI-1 renal 17.9% | A498 renal 15.3% | CCRF-CEM leukemia 10.5% | MOLT-4 leukemia 21.9% | SR leukemia 12.1% | OVCAR-8 ovarian 30.6% | OVCAR-5 ovarian 57.3% | OVCAR-4 ovarian 21% | SK-OV-3 ovarian 62.6% | IGROV1 ovarian 40.6% | OVCAR-3 ovarian 11.4% | HS 578T breast 36% | NCI/ADR-RES ovarian 25.5%
active: ACHN renal 0.868% | RPMI-8226 leukemia -19.6% | T-47D breast 9.88%

Nc1c(C(=O)Nc2cccc(Br)c2)sc2nc3c(cc12)C(O)CCC3 (stereo not drawn)
active: A498 renal -8.73% | SR leukemia 3.95% | OVCAR-3 ovarian -18.2%
inactive: SN12C renal 37.3% | UO-31 renal 31.9% | TK-10 renal 56.7% | ACHN renal 51.4% | CAKI-1 renal 25.6% | CCRF-CEM leukemia 12.2% | MOLT-4 leukemia 14% | RPMI-8226 leukemia 14.7% | OVCAR-8 ovarian 30.6% | OVCAR-5 ovarian 60.4% | OVCAR-4 ovarian 65.8% | SK-OV-3 ovarian 21.8% | IGROV1 ovarian 27.9% | HS 578T breast 28.3% | NCI/ADR-RES ovarian 24.5% | T-47D breast 47.4%
